Laboratory results from PubChem BioAssay (EPA / NIEHS).
Activity calls are given as the source filed them. Rule for the calls: active = hit-call score of the fitted dose curve at least 0.9, where 1 is the maximum; inactive = score below 0.9.

Key:
[1] = ATG_CRE_CIS: Attagene CIS-FACTORIAL HepG2 Assay for human cAMP Responsive Element (CRE) binding protein 3 (AID 2282926); details: HepG2 CRE cis-reporter, Attagene multiplexed mRNA; actives raise or lower the signal
How it was run: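 Endogenous CRE-binding activity in HepG2 is reported through a cis-regulated transfected reporter. Following a day of exposure, mRNA levels are determined by reverse transcription PCR and fluorescent fragment analysis; fits run in both directions versus DMSO.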

[2] = biological target: CCAAT/enhancer-binding protein beta (Homo sapiens) (UniProt P17676); assay: ATG_C_EBP_CIS: Attagene CIS-FACTORIAL HepG2 Assay for human CCAAT/Enhancer Binding Protein (C/EBP) beta (AID 2282927); details: HepG2 Attagene cis-factorial transcription factor reporter; actives raise or lower the signal
How it was run: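 Transiently transfected HepG2 (MRTU library, endogenous TF-driven promoters); 24 h dosing; total RNA → oligo(dT) RT → PCR → 6-FAM primer extension → HpaI digest → CE; fit bidirectionally vs DMSO.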

[3] = ATG_CMV_CIS: Attagene CIS-FACTORIAL HepG2 Assay for human CMV (Internal Marker) (AID 2282928); details: HepG2 CMV promoter reporter, transcription factor profiling; actives raise or lower the signal;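 note: endpoint acts as a background internal control marker rather than a target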
How it was run: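 Endogenous transcription factor activity read in HepG2 via transfected cis-promoter reporter units. After 24 h dosing, reporter mRNA measured by RT-PCR/capillary electrophoresis; gain or loss of signal fit relative to DMSO.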

[4] = ATG_DR4_LXR_CIS: Attagene CIS-FACTORIAL HepG2 Assay for human Liver X Receptor (LXR), DR4 submotif (AID 2282929); details: HepG2 Attagene DR4 cis-reporter, mRNA transcription; actives raise or lower the signal
How it was run: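 HepG2, transient MRTU transfection, cis-element (DR4) promoter; 24 h compound exposure; total RNA → oligo(dT) RT → PCR → 6-FAM primer extension → HpaI cut → CE. Gain/loss vs DMSO, bidirectional fit.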

[5] = biological target: Aryl hydrocarbon receptor (Homo sapiens) (UniProt P35869); assay: ATG_Ahr_CIS: Attagene CIS-FACTORIAL HepG2 Assay for human Aryl Hydrocarbon Receptor (Ahr) (AID 2282930); details: HepG2 AhR cis-factorial reporter transcription; actives raise or lower the signal
How it was run: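 Read-out: reporter mRNA quantified by RT-PCR with fluorescent primer extension and capillary electrophoresis. Human HepG2 liver cells carried transfected cis-promoter reporter units and were exposed to chemical for 24 h; gain or loss fitted relative to DMSO.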

[6] = ATG_AP_1_CIS: Attagene CIS-FACTORIAL HepG2 Assay for human Activator Protein 1 (AP-1) (AID 2282931); details: HepG2 Attagene cis-factorial AP-1 reporter mRNA; actives raise or lower the signal
How it was run: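 Transient MRTU transfection of HepG2 → 24 h chemical treatment → RNA isolation, RT-PCR, 6-FAM labelling, HpaI digest → capillary electrophoresis. Fit: bidirectional, DMSO negative control.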

[7] = ATG_AP_2_CIS: Attagene CIS-FACTORIAL HepG2 Assay for human Activator Protein 2 (AP-2) (AID 2282932); details: HepG2 AP-2 cis-reporter, Attagene transcription factor profiling; actives raise or lower the signal
How it was run: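 Multiplexed mRNA reporter assay in HepG2: cis-regulated units report endogenous factor activity after 24 h treatment. Fluorescence from capillary electrophoresis of RT-PCR products gives the signal, with DMSO as baseline.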

[8] = ATG_BRE_CIS: Attagene CIS-FACTORIAL HepG2 Assay for human Bone Morphogenetic Protein (BMP) Response Element (BRE) (AID 2282933); details: HepG2 BMP response element reporter, Attagene transcription factor profiling; actives raise or lower the signal
How it was run: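 HepG2 cells transiently transfected with multiplexed cis-element reporter units were dosed with chemical for 24 h. Reporter mRNA was measured by RT-PCR with fluorescent labelling, HpaI digestion and capillary electrophoresis; bidirectional fitting relative to DMSO.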

[9] = biological target: Retinoic acid receptor alpha (Homo sapiens) (UniProt P10276); assay: ATG_DR5_RAR_CIS: Attagene CIS-FACTORIAL HepG2 Assay for human Retinoic Acid Receptor Alpha (RARE), DR5 submotif (AID 2282934); details: HepG2 Attagene cis-factorial RARE DR5 reporter, mRNA; actives raise or lower the signal
How it was run: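 Read-out: DR5-driven reporter transcript measured by RT-PCR, 6-FAM primer extension, HpaI digest and capillary electrophoresis. Human HepG2 liver cells carry transiently transfected cis-element reporter constructs; dosing lasts 24 h. Gain or loss of signal fitted against DMSO baseline.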

[10] = biological target: Transcription factor E2F1 (Homo sapiens) (UniProt Q01094); assay: ATG_E2F_CIS: Attagene CIS-FACTORIAL HepG2 Assay for human E2F Transcription Factor 1 (AID 2282935); details: HepG2 Attagene cis-reporter, E2F reporter RNA transcripts; actives raise or lower the signal
How it was run: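 Measures reporter transcript levels via RT-PCR with capillary electrophoresis detection in HepG2 cells harboring cis-regulated reporter units; 24 h post-dose; bidirectional curve fitting with DMSO as baseline.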

[11] = ATG_E_Box_CIS: Attagene CIS-FACTORIAL HepG2 Assay for human Enhancer Box (E-box) (AID 2282936); details: HepG2 E-box cis-reporter transcription, actives raise or lower the signal
How it was run: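 First, HepG2 cells receive multiple cis-regulated reporter constructs by transient transfection. Next, chemicals are applied for 24 h. Finally, reporter mRNA is quantified via RT-PCR and capillary electrophoresis, with DMSO as baseline.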

[12] = ATG_M_61_CIS: Attagene CIS-FACTORIAL HepG2 Assay for M61 Transcription Factor (Internal Marker) (AID 2282937); details: HepG2 Attagene CIS-FACTORIAL M61 internal marker reporter; actives raise or lower the signal
How it was run: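 Human liver HepG2, transient MRTU transfection (cis promoter elements), 24 h compound. Total RNA → oligo(dT) RT → PCR → FAM label → HpaI → CE. Internal background marker; bidirectional fitting, DMSO = baseline.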

[13] = ATG_EGR_CIS: Attagene CIS-FACTORIAL HepG2 Assay for human Early Growth Response 1 (EGR1) (AID 2282938); details: HepG2 Attagene CIS-FACTORIAL EGR reporter mRNA; actives raise or lower the signal
How it was run: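 Transient transfection of human HepG2 with multiple cis-regulated reporter units, chemical exposure 24 h, total RNA isolated. Reverse transcription, PCR, fluorescent labelling and capillary electrophoresis quantify reporter transcripts; activity fitted bidirectionally against DMSO.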

[14] = ATG_Ets_CIS: Attagene CIS-FACTORIAL HepG2 Assay for human Erythroblast Transformation Specific (ETS) (AID 2282941); details: HepG2 ETS cis-reporter transcription, actives raise or lower the signal
How it was run: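 Steps: transfect HepG2 with multiple reporter units; treat compound 24 h; isolate RNA, DNase-treat, reverse-transcribe; PCR-amplify, label with 6-FAM, digest with HpaI; separate by capillary electrophoresis. Activity fitted both directions versus DMSO.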

[15] = biological target: Hepatocyte nuclear factor 3-beta (Homo sapiens) (UniProt Q9Y261); assay: ATG_FoxA2_CIS: Attagene CIS-FACTORIAL HepG2 Assay for human Forkhead box A2 (FOXA2) (AID 2282942); details: HepG2 cis-reporter transcription factor activity, 24 h; actives raise or lower the signal
How it was run: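 Transient MRTU transfection of HepG2 liver cells; 24 h treatment; total RNA → oligo(dT) RT → PCR → FAM primer extension → HpaI cut → CE. Bidirectional fit vs DMSO.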

[16] = ATG_FoxO_CIS: Attagene CIS-FACTORIAL HepG2 Assay for human Forkhead box O (FoxO) (AID 2282943); details: HepG2 Attagene cis-reporter, FoxO element, mRNA; actives raise or lower the signal
How it was run: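 Read-out: fluorescence of 6-FAM-labelled reporter cDNA fragments resolved by capillary electrophoresis. Transiently transfected HepG2 cells were dosed for 24 h; activity fitted in both directions relative to DMSO controls.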

[17] = ATG_GATA_CIS: Attagene CIS-FACTORIAL HepG2 Assay for human GATA Binding Protein (AID 2282944); details: HepG2 GATA cis-element reporter, Attagene multiplex mRNA; actives raise or lower the signal
How it was run: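 HepG2 cells transiently transfected with multiplexed cis-element reporter units reflecting endogenous transcription factor activity; reporter mRNA measured after 24 h dosing by RT-PCR, 6-FAM labeling, HpaI digestion and capillary electrophoresis. Bidirectional fitting versus DMSO baseline.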

[18] = ATG_GLI_CIS: Attagene CIS-FACTORIAL HepG2 Assay for human Zinc Finger Protein GLI1 (AID 2282945); details: HepG2, Attagene cis-factorial reporter mRNA, GLI element; actives raise or lower the signal
How it was run: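 Transiently transfected HepG2 cells report endogenous transcription factor activity via cis-element-driven reporter units. After 24 h compound exposure, reporter mRNA was measured by RT-PCR with capillary electrophoresis; bidirectional fitting against DMSO baseline.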

[19] = ATG_M_19_CIS: Attagene CIS-FACTORIAL HepG2 Assay for M19 Transcription Factor (Internal Marker) (AID 2282939); details: HepG2 Attagene CIS-FACTORIAL M19 internal marker reporter; actives raise or lower the signal
How it was run: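 HepG2 cells transiently transfected with cis-regulated multiple reporter transcription units were dosed for 24 h; reporter mRNA was quantified by RT-PCR, 6-FAM primer-extension labelling, HpaI digestion and capillary electrophoresis, with bidirectional fitting against DMSO baseline.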

Measured: AC50

Sequence of Retinoic acid receptor alpha (Homo sapiens) (P10276 whole entry, looked up): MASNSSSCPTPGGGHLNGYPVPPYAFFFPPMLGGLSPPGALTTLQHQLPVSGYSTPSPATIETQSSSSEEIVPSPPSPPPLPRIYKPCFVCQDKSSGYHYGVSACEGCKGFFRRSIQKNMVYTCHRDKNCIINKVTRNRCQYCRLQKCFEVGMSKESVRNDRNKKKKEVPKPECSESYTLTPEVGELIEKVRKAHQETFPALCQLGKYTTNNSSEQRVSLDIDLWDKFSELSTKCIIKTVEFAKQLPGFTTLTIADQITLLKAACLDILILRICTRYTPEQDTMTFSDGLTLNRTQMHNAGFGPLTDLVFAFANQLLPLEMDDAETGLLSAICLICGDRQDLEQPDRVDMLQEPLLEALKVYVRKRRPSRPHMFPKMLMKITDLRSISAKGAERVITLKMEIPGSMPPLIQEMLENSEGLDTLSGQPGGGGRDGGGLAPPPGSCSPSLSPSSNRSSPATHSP
Sequence of Aryl hydrocarbon receptor (Homo sapiens) (P35869 whole entry, looked up): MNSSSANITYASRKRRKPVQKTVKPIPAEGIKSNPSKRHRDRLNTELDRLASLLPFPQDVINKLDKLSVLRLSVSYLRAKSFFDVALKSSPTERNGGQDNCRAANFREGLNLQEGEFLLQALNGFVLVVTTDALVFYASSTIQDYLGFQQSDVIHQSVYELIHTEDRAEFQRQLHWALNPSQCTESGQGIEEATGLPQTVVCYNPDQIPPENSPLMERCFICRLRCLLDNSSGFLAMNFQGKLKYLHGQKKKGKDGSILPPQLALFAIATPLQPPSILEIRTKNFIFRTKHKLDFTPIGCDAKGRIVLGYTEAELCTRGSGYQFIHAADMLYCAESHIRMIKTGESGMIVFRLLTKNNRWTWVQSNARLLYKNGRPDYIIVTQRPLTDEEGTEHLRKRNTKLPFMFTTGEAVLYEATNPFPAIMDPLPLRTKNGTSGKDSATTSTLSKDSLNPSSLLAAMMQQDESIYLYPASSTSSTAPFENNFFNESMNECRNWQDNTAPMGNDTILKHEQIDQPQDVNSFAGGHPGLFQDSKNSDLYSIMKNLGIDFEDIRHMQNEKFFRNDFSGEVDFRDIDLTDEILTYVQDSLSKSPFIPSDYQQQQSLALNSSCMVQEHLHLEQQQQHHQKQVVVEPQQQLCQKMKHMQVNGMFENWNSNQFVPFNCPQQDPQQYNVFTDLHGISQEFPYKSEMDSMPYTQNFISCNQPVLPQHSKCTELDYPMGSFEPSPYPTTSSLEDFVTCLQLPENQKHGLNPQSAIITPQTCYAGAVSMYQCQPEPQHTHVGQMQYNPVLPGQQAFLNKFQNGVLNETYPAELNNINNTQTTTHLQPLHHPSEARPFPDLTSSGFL
Sequence of Hepatocyte nuclear factor 3-beta (Homo sapiens) (Q9Y261 whole entry, looked up): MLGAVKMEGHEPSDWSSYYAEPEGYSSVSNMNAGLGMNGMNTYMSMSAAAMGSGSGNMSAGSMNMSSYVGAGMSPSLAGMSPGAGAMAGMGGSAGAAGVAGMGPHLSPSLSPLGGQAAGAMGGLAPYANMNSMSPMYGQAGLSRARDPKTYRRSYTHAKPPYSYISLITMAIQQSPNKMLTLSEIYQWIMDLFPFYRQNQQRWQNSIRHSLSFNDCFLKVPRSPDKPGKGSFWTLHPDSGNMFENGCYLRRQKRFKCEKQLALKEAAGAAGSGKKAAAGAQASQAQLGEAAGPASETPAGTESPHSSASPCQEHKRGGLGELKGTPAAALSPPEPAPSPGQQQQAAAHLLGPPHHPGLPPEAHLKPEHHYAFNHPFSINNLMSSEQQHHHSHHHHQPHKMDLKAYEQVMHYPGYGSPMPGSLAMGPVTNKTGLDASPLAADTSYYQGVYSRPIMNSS
Sequence of Transcription factor E2F1 (Homo sapiens) (Q01094 whole entry, looked up): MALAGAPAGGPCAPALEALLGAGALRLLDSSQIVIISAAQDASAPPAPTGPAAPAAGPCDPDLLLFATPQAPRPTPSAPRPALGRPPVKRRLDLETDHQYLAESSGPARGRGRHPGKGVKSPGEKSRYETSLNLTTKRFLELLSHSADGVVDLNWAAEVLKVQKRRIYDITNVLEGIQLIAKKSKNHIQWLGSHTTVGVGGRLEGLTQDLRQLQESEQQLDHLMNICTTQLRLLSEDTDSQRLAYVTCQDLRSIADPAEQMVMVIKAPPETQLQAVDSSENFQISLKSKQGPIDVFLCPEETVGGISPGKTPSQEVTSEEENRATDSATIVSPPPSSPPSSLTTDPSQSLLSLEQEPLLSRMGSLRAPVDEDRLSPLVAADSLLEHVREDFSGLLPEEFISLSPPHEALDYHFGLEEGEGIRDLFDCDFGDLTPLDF
Sequence of CCAAT/enhancer-binding protein beta (Homo sapiens) (P17676 whole entry, looked up): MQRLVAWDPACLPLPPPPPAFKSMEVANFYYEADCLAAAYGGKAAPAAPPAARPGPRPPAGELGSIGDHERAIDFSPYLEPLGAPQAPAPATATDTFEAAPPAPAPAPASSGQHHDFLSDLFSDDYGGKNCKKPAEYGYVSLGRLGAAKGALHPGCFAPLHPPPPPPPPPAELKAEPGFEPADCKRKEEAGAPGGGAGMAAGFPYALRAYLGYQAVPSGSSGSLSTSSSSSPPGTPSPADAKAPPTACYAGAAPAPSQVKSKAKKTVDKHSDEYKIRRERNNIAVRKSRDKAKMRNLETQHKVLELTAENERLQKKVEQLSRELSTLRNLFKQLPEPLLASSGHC

C[C@H]1O[C@@H](O[C@H]2[C@@H](O)C[C@H](O[C@H]3[C@@H](O)C[C@H](O[C@H]4CC[C@@]5(C)[C@H](CC[C@@H]6[C@@H]5C[C@@H](O)[C@]5(C)[C@@H](C7=CC(=O)OC7)CC[C@]65O)C4)O[C@@H]3C)O[C@@H]2C)C[C@H](O)[C@@H]1O
active: [1] 0.0776 µM | [2] 0.0593 µM | [3] 2.56 µM | [4] 0.11 µM | [7] 0.0857 µM | [13] 0.163 µM | [14] 0.145 µM | [16] 0.202 µM | [17] 0.335 µM
inactive: [5] | [6] | [8] | [9] | [10] | [11] | [12] | [15] | [18]

C=CCCC(=O)/C=C/C1C(C)=CCCC1(C)C (stereo unspecified)
active: [3] 140 µM | [4] 175 µM | [5] 53.2 µM | [6] 121 µM | [11] 160 µM
not listed: [19]
inactive: all other assays above

CCCC1O[C@@H]2C[C@H]3[C@@H]4CCC5=CC(=O)C=C[C@]5(C)[C@H]4[C@@H](O)C[C@]3(C)[C@]2(C(=O)CO)O1 (stereo partly specified)
active: [2] 56.5 µM | [4] 100 µM | [6] 165 µM | [11] 100 µM
not listed: [13]
inactive: all other assays above

C[C@H]1C[C@@H](O)CC(C)(C)C1
not listed: [13] | [15]
inactive: all other assays above
